Shown is part of a subset that was picked to be rich in hits.
Shiga inhibitor – blocks Shiga toxin action in Vero cells; Vero cells, Shiga toxin protein synthesis inhibition reporter; actives 9.2% (n = 290,000); inhibition, % at 38.7 µM; in the data active = inhibition mostly above about 28%, no sharp cut-off; inactive = mostly below about 43%; note: 0% is about no effect
RE007 growth inh – less growth of the S. pombe RE007 Vpr strain | S. pombe RE007 Vpr strain, BacTiter-Glo ATP luminescence, 24 h | Potency, µM (highest dose often 92.2 µM), inactives show at the top dose activity change, negative = less growth, actives largely listed as inhibitors | actives 0.21% (n = 360,000) | AID 651644; active = well fitted falling curve with a large enough effect; inconclusive = small, poorly fitted or top-dose-only effect; inactive = no such curve, though single readings can be large or run the other way; note: potency is the fitted concentration of half-maximal effect; % is set by controls: 0 for no effect and ±100 for the full control effect; nearly all actives have a fitted effect of over 50% in size
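Fission yeast RE007 carrying one integrated HIV-1 vpr copy, seeded at OD 0.01 in PMG+AL medium with 23 nL pinned compound. Grown 24 h at 30 degrees; viability read by BacTiter-Glo luminescence after 5 min.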
LmPK inhibitor – inhibitors of Leishmania mexicana pyruvate kinase; Potency, µM (series often up to 57.5 µM), for the others: top-dose activity change, negative = inhibition, actives largely listed as inhibitors; actives 0.37% (n = 290,000); AID 1721; purified LmPK, Kinase-Glo ATP luminescence, 1 h; Q27686; note: potency is the fitted concentration of half-maximal effect; % is set by controls: 0 for no effect and ±100 for the full control effect
Target sequence (Q27686 whole entry, looked up): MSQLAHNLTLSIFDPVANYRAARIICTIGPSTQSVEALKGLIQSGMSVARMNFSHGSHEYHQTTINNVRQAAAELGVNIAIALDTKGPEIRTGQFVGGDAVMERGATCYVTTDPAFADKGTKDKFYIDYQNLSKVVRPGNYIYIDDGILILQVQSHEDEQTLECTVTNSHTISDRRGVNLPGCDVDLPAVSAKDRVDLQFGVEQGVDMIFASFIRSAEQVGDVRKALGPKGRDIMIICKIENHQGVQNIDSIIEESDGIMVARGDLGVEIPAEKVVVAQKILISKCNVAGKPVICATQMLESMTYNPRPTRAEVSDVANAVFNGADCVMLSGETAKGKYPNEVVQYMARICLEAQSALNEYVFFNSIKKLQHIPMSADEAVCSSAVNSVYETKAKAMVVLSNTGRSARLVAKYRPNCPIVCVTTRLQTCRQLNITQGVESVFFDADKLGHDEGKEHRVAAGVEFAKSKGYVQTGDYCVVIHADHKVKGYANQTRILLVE
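Kinase-Glo luminescence read after 1 h RT reaction of 0.1 nM LmPK with 0.5 mM PEP and 0.1 mM ADP. Activity scaled between uninhibited and enzyme-free controls.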
Giardia FBPA inh – Giardia lamblia aldolase inhibition; Potency, µM (highest dose often 59.6 µM), for inactives: at the highest dose activity, negative = inhibition, hits mostly inhibitors; purified Giardia FBPA; actives 0.71% (n = 290,000); A8B2U2; note: potency is the fitted concentration of half-maximal effect; % is set by controls: 0 for no effect and ±100 for the full control effect; nearly all actives have a fitted effect of over 55% in size
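40 nM FBPA preincubated 10 min at RT with compound (up to 57.5 uM final), then substrate plus GAPDH/TPI/NAD/arsenate coupling and diaphorase/resazurin added. Fluorescence read after 20 min at RT, 525/598 nm.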
Tb PYK inh – inhibitors of Trypanosoma brucei pyruvate kinase; TbPYK enzyme, Kinase-Glo Plus ATP luminescence, 45 min; Potency, µM (titrated, usually from 76.8 µM), for inactives: top-dose activity, negative = inhibition, usual class: inhibitors; actives 0.12% (n = 410,000); note: potency is the fitted concentration of half-maximal effect; % is set by controls: 0 for no effect and ±100 for the full control effect; nearly all actives have a fitted effect of over 50% in size
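TbPYK + substrate in 50 mM TEA pH 7.2, 100 mM KCl, 10 mM MgCl2, 0.05% BSA, 0.01% Tween-20; cpd pinned; ADP 130 uM final; 45 min RT; Kinase-Glo Plus 10 min; luminescence endpoint.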
CHX counter – counter-screen hit for Shiga toxin inhibitors, cycloheximide. cell reporter, cycloheximide protein synthesis inhibition counterscreen. max response, %. actives 12% (n = 300,000). AID 2314; in the data active = max response mostly above about 13%, no sharp cut-off; inactive = mostly below about 14%; note: read at 38.3 µM for the half of the compounds with a filed dose; 0% is about no effect
* hit, by the source's call; i = inactive; ? = inconclusive; · = no result shown; + = active, no number; [ ] = dose if it differs, or a comment. Unless noted, calls come from the whole dose curve; as a rule, active = well fitted curve in the direction sought with a large enough effect; inconclusive = small, poorly fitted or top-dose-only effect, or another doubt; inactive = no such curve, though single readings can be large; an effect the other way counts as inactive or inconclusive.

SMILES | Shiga inhibitor | RE007 growth inh | LmPK inhibitor | Giardia FBPA inh | Tb PYK inh | CHX counter
Cc1cc(N)n(-c2cc(C)c3ccccc3n2)n1 | 79* | -29% | ? | -6% | -7% | 46*
CC(=O)NNc1ncnc2c1cnn2-c1ccc(C)c(Cl)c1 | 68* | 10% | 17% | 3% | 2% | 38*
Cc1ccc(NC(=O)C(Cc2ccccc2)NS(=O)(=O)c2ccc3c(c2)c(=O)n(C)c(=O)n3C)c(C)c1 (configuration not stated) | · | · | · | · | -4% | ·
CCOc1ccccc1-c1nc(-c2ccncc2)no1 | 24 | ? | -22% | -11% | -2% | 21
Cc1cc(C)c2nc(N(Cc3cccnc3)C(=O)c3ccc(S(=O)(=O)N(C)C)cc3)sc2c1 | · | · | · | · | -13%[15.4 µM] | ·
O=C(NC1CC(=O)N(c2cccc(F)c2)C1)c1ccc(S(=O)(=O)N2CCCCC2)cc1 (configuration not stated) | · | · | · | · | -10% | ·
Cc1csc(SCC(=O)Nc2nc3ccccc3s2)n1 | 65* | -11% | -2% | 1% | -4% | 32*
O=C(CCCOc1ccc(Cl)cc1Cl)NCCc1nnc2ccccn12 | 19* | -6% | 5% | -8% | -1% | 15
Cc1cc(C)n2c(Nc3ccccc3C)c(-c3cccs3)nc2n1 | · | · | · | · | 5% | ·
O=C(NNc1nc2cc3c(cc2s1)OCCO3)c1ccccc1 | 146* | 7% | 1% | 10% | -12% | 36*
Cc1nn(-c2ccc(Cl)nn2)c(=O)c2ccccc12 | 49 | 68% | -3% | 0% | -1% | 27*
CCN(CC(=O)NCc1ccc(F)cc1)C(=O)c1ccc(COc2ccccc2)cc1 | 99* | -7% | 0% | 10% | -2% | 52*
Cc1cc(C)cc(Oc2c(C(F)(F)F)oc3c(CN4CCCC(C)C4)c(O)ccc3c2=O)c1 (configuration not stated) | · | · | · | · | 4% | ·
O=C(COC(=O)Cc1ccccc1[N+](=O)[O-])NCc1ccccc1Cl | -5 | 42% | 1% | 0% | -2% | -1
O=C(Cn1cc(S(=O)(=O)c2ccccc2)c(=O)c2cc3c(cc21)OCO3)Nc1ccc(Cl)cc1 | · | · | · | · | -7% | ·
COc1ccc(-c2ccc(C(c3c(C)[nH][nH]c3=O)c3c(C)[nH][nH]c3=O)o2)c([N+](=O)[O-])c1 | 5 | -9% | -7% | 6.3µM* | -7% | 1
CC(C)Oc1ccc(CNC(=O)c2ccc3c(c2)nc2n3CCOC2)cc1 | · | · | · | · | 1% | ·
Cc1ccccc1C1CC(=O)Oc2cc(C)c(Cl)c(C)c21 (configuration not stated) | i | · | · | 6%[89.2 µM] | · | -1
COc1ccc(-c2cc(C(=O)Nc3ccc(C(N)=O)cc3)c3ccccc3n2)cc1OC | 45 | 3% | -4% | 2% | 0% | 14*
N/C(=N\OC(=O)CCC1CCCC1)c1ccc(Br)cc1 | -3 | -6% | -1% | · | 8% | -3
Cc1ccc2c(c1)CC[C@H]1CC(=O)CC[C@@]21C | · | · | · | 5% | · | ·
CC(C)(CCCCCCCCCCC(C)(C)CC(=O)O)CC(=O)O | -2 | · | · | ? | · | -3
Cc1ccc(OCc2cc(C(=O)NC(C)Cc3cccnc3)no2)cc1C (configuration not stated) | 98* | -12% | -11% | · | -1% | 35*
CN(C)c1ccc(/C=C2/NC(=O)NC2=O)cc1 | + | 9% | -4% | -1% | -8% | 25*
COc1ccc(-n2nc([N+](=O)[O-])c(=NCCc3ccc(C)cc3)n2O)cc1 | 47 | -3% | 7% | -6% | 3% | 5
SMILES | Shiga inhibitor | RE007 growth inh | LmPK inhibitor | Giardia FBPA inh | Tb PYK inh | CHX counter
CCCCOc1ccccc1NC(=O)Cn1c(-c2cncs2)nc2ccccc21 | · | · | · | · | 6% | ·
COc1cc(/C=C/C(=O)N2CCCCC2=O)cc(OC)c1OC | · | · | · | 9% | · | ·
O=C(CSc1nc2c([nH]c3ccccc32)c(=O)n1-c1ccc(Cl)cc1)N1CCCCCC1 | · | · | · | · | -3% | ·
Cc1ccc(-c2cc(C(=O)O)c3ccccc3n2)c(C)c1 | 5 | 2% | -5% | 10% | 1% | 18*
O=C1C(=O)C(c2ccccc2)C(=O)C1c1ccccc1 (configuration not stated) | · | -13% | · | · | 0% | ·
Cc1ccc(CN=c2c([N+](=O)[O-])nn(-c3cccc(C)c3)n2O)cc1 | 26 | -20% | 3% | 0% | 9% | 25*
COc1ccc(-n2nc(C(=O)NCC(=O)N3CCN(Cc4ccccc4)CC3)c3ccccc3c2=O)c(OC)c1 | -7 | 5% | 8% | 1% | 1% | 0
CN1N=C2c3ccccc3CCC2C1c1ccc(F)cc1 (configuration not stated) | 87* | 0% | 0% | 6% | 7% | 76*
COC(=O)c1c(OC)cc2c(c1C)Oc1c(Cl)c(OC(C)=O)c(Cl)c(C)c1C(=O)O2 | · | · | · | 18% | · | ·
CCN(CC)C(=S)Nc1ccc(C(=O)OC)cc1 | 14 | -5% | -5% | -2% | -1% | -1
CCOc1ccc(N2CC(=O)N(c3ccc(OCC)cc3)CC2=O)cc1 | -19 | -11% | -1% | 0% | -2% | -2
CCOc1ccc(OCc2cccc(C(=O)N3CCOCC3)c2)cc1 | 127* | -10% | -13% | -4% | -4% | 101*
COc1ccc(-n2c(=O)cnc3cnc(N4CCN(C)CC4)nc32)cc1 | · | · | · | 0% | · | ·
Nc1nnc(SCCCOc2ccc(F)cc2)s1 | -23 | -2% | -8% | · | 1% | -2
O=C(Nc1ccc(/C=C/c2nc3ccccc3o2)cc1)c1cccc(C(F)(F)F)c1 | 102* | -6% | -1% | -1% | -1% | 34*
CCOC(=O)c1ccccc1NC(=O)CSc1nc2ncccc2o1 | · | · | · | · | 3% | ·
c1ccc(COc2cccc(CNCc3ccccn3)c2)cc1 | 65* | -11% | -2% | -4% | -1% | 34*
Cc1cc(C)c(C(=O)COC(=O)c2cccc(S(=O)(=O)NCc3ccccc3)c2)cc1C | 11 | -4% | -2% | 0% | -16% | 23*
Nc1cccc(-c2nc3ccccc3[nH]2)c1 | 71* | -2% | ? | 1% | -7% | 22*
Cn1cc(Cl)c(C(=O)OCC(=O)c2ccccc2)n1 | 36* | -13% | -6% | 3% | -2% | 27*
Cc1ccc(/C(O)=C/C(=O)C(=O)NNC(=O)C(O)(c2ccccc2)c2ccccc2)cc1 | -1 | 5% | -4% | 10% | 1% | 6
O=C(NCc1ccco1)c1ccc(N2CCCCC2)c([N+](=O)[O-])c1 | 41* | 5% | 0% | 0% | -2% | 20*
CC(C)C(OC(=O)c1cc2c(s1)CCCCC2)C(=O)NC(N)=O (configuration not stated) | -8 | 7% | 4% | 5% | -8% | -4

High-throughput results as filed in PubChem.
